tim10-1 inh = growth inhibitors of tim10-1 mutant yeast, primary screen, luminescence, uHTS; inhibition, % at 20 µM; S. cerevisiae tim10-1 ts strain growth, BacTiter-Glo, 24 h; actives 2.2% (n = 330,000);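 active = inhibition of at least 40%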;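 note: mutant grown at 25 °C; 0% = DMSO wells with yeast and 100% = wells holding no yeast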
SKKanGAS inh = S. pyogenes SKKanGAS growth inhibitors in kanamycin, primary screen, streptokinase expression inhibitor project, SKKanGAS strain, BacTiter-Glo luminescence; 6 h; inhibition, % at 7.5 µM; actives 1.3% (n = 300,000); AID 1662, 2009;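 active = mean replicate score, as percent of positive control median, at least 50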;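 note: strain carries kanamycin resistance gene driven by streptokinase promoter and grows in 40 µg/ml kanamycin; loss of luminescence reflects streptokinase promoter inhibition or plain growth inhibition; 0% = median of DMSO wells and 100% = positive control at its reference dose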
TIM10 inh = growth inhibitors of isogenic TIM10 control yeast, primary screen, counter-screen for tim10-1 yeast inhibitor project, luminescence, uHTS | S. cerevisiae TIM10 strain growth, BacTiter-Glo luminescence, 24 h | inhibition, % at 10 µM | actives 1.4% (n = 330,000) | AID 463195, 2010;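 active = inhibition of 40% or more at the single tested concentration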;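 note: wild-type TIM10 isogenic control strain grown at permissive 25 °C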
PfHsp90 set2 = growth inhibition of PfHsp90-expressing yeast, primary screen, antimalarial PfHsp90 inhibitor project, S. cerevisiae, BacTiter-Glo luminescence, single point, set 2. actives 0.32% (n = 310,000). BacTiter-Glo ATP, 48 h; yeast lacking PDR1 and PDR3 efflux regulators. inhibition, % at 9.4 µM;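 active = every replicate shows inhibition above about 80%, whatever the replicate mean, limit read from the data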;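 note: 0% = DMSO neutral controls and 100% = 20 µM radicicol positive controls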
tim23-1 inh = growth inhibitors of tim23-1 mutant yeast, primary screen, luminescence, uHTS | S. cerevisiae tim23-1 growth, BacTiter-Glo luminescence, 24 h | inhibition, % at 20 µM | actives 1.3% (n = 330,000) | AID 463212, 2010;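 active = growth inhibition of the mutant yeast at or above 50%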;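 note: temperature-sensitive mutant grown at 25 °C; plate controls were DMSO-treated mutant yeast for no effect and medium wells lacking yeast for full effect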
tim10-1 confirm = growth inhibitors of tim10-1 mutant yeast, confirmation, single concentration, luminescence, S. cerevisiae; inhibition, % at 20 µM; shares compounds with tim10-1 inh; S. cerevisiae tim10-1 ts strain growth, BacTiter-Glo, 24 h; actives 56% (n = 7,400);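 active = inhibition of yeast growth at or above a set limit in either of two repeat tests at 20 µM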;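 note: tim10-1 mutant grown at permissive 25 °C to find synthetic lethal compounds; 0% = DMSO yeast wells and 100% = medium wells without yeast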
tim10 confirm = growth inhibitors of wild-type TIM10 yeast, confirmation, counter-screen for tim10-1 synthetic lethality project, single concentration, luminescence, S. cerevisiae. shares compounds with TIM10 inh. S. cerevisiae tim10 strain growth, BacTiter-Glo luminescence, 24 h. inhibition, % at 10 µM. actives 63% (n = 4,600);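 active = inhibition of yeast growth at or above a set limit in either of two replicates at 10 µM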;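 note: this counterscreen used the strain with wild-type TIM10; 0% = yeast with DMSO and 100% = medium wells lacking yeast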
tim23-1 confirm = tim23-1 mutant yeast growth inhibitors, confirmation, luminescence, single concentration | shares compounds with tim23-1 inh | S. cerevisiae tim23-1 growth, BacTiter-Glo luminescence, 24 h | inhibition, % at 20 µM | actives 83% (n = 4,400);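 active = inhibition above about 39% in either of two replicate wells at 20 µM, limit read from the data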;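 note: temperature-sensitive tim23-1 mutant grown at 25 °C; 0% = DMSO wells with yeast and 100% = medium wells without yeast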
* = called active by the depositor; / = not tested or not shown; ! = a repeat was not active. Most compounds without a hit are left out; they make up all but 4.4% or so of the library.

SMILES | tim10-1 inh | SKKanGAS inh | TIM10 inh | PfHsp90 set2 | tim23-1 inh | tim10-1 confirm | tim10 confirm | tim23-1 confirm
O=C(Oc1coc(CSc2ncccn2)cc1=O)c1ccccc1[N+](=O)[O-] | 39 | 1 | 59* | -3 | 62* | / | 52* | 49*
COc1ccc2c(=O)c(-c3ccccc3)coc2c1 | -5 | 0 | -2 | 8 | 17 | / | / | /
COc1ccccc1-n1c(=O)c(C#N)c(-c2ccc([N+](=O)[O-])cc2)c2cc(C(=O)c3cc(F)ccc3O)cnc21 | 16 | 15 | 13 | -9 | 16 | / | / | /
O=C(COc1ccc([N+](=O)[O-])cc1Cl)NCCN1C(=O)CSC1=O | -7 | / | 2 | 7 | -5 | / | / | /
CCCc1cc(NCCCn2ccnc2)n2nc(C)c(-c3ccccc3)c2n1 | 18 | 0 | 17 | 12 | -3 | / | / | /
CCCCn1nnc(NC(=O)c2ccc(-c3cccc(Cl)c3)o2)n1 | 50* | -3 | 45* | -31 | 72* | 51* | 47* | 74*
O=[N+]([O-])c1ccc(Sc2ncccn2)c([N+](=O)[O-])c1 | 42* | -1 | 37 | -38 | 53* | 50* | / | 40*
O=C(O)CC(Cc1ccc(Cl)cc1)C(=O)Nc1ccc([N+](=O)[O-])cc1 (stereo unspecified) | / | -1 | / | -73 | / | / | / | /
O=C(C1=C(O)/C(=C/c2ccc(O)cc2)CCC1)C(F)(F)F | 50* | / | 17 | -2 | 52* | 16 | / | 59*
CC(C)(C)c1ccc(S(=O)(=O)N2CCN(Cc3cc4c(cc3O)OCO4)CC2)cc1 | 27 | / | 9 | -5 | 28 | / | / | /
C=CCNC(=O)/C(C#N)=C\c1cc(Cl)c(OCC)c(OC)c1 | 79* | 3 | 67* | -23 | 82* | 79* | 73* | 84*
Cc1ccc(Nc2nc(Cl)nc(N(C)C#N)n2)cc1 | 50* | 9 | 6 | 17 | 59* | 47* | / | 19
Fc1ccc2cc(-c3ccccc3F)ncc2c1 | 16 | / | -4 | 16 | 24 | / | / | /
CNC(=S)NN=C(C)CCCC(C)=NNC(=S)NC | / | / | / | -20 | / | / | / | /
N/C(=N\OC(=O)CCc1ccccc1)c1cccc(Br)c1 | 70* | -2 | 63* | 14 | 81* | 64* | 60* | 76*
O=C1Nc2ccc(Cl)cc2/C1=C/C1CC=CCC1 (stereo unspecified) | 78* | -5 | 59* | 31 | 64* | 87* | 19 | 65*
CC1CCC/C=C/C(=O)c2c(O)cc(O)cc2CC(=O)O1 (stereo unspecified) | 54* | -1 | 40* | -22 | 53* | 49* | 51* | 54*
Cc1ccc(C(=O)N2[C@@H]3CN(C)C(=O)[C@@]2(Cc2ccccc2)[C@H]2C(=O)N(Cc4ccccc4)C(=O)[C@@H]32)cc1 | / | / | / | 6 | / | / | / | /
O=C1c2ccccc2C(=O)c2c(Nc3ccc(CCO)cc3)ccc(O)c21 | 59* | 83* | 34 | 7 | 57* | 37* | / | 51*
O=S1(=O)C=C(Sc2nnc(-c3ccccc3)o2)c2ccccc21 | 94* | 18 | 91* | 111* | 57* | 92* | 91* | 85*
CCCCCCCCCCCCCCCCn1cc[n+](C)c1 | 93* | 114* | 67*! | 129* | 55* | 53* | 58* | 63*
O=c1c2[nH]c3ccccc3c2nc2n1CCS2 | 34 | 4 | 9 | 17 | 7 | / | / | /
NNc1nc(-c2ccccc2)cc(-c2ccc(Br)cc2)n1 | 55* | 46 | 39 | 16 | 55* | 50* | / | 58*
Cc1ccnc(NC(=O)c2ccc([N+](=O)[O-])o2)c1 | 64* | 17 | 55* | -24 | 61* | 59* | 3 | 76*
Cc1cc(C)nc(S/C=C/C(=O)c2ccccc2F)n1 | 43* | 0 | 53* | -10 | 64* | 28 | 53* | 63*
SMILES | tim10-1 inh | SKKanGAS inh | TIM10 inh | PfHsp90 set2 | tim23-1 inh | tim10-1 confirm | tim10 confirm | tim23-1 confirm
Cc1cccc(N/N=C(\C=N\N)C(=O)c2ccc(Br)cc2)c1 | 32 | 32 | 31 | / | 7 | / | / | /
COc1ccccc1-c1c(C)nn2c(N3CCC(C(N)=O)CC3)cc(C)nc12 | 8 | 4 | -1 | -14 | 7 | / | / | /
Nc1c(Cl)cc2c(c1Oc1ccccc1)C(=O)c1ccccc1C2=O | 52* | 6 | 54* | -5 | 66* | 20 | 48* | 67*
O=C1/C(=C\c2cccc(O)c2)SC(=S)N1Cc1ccccc1 | -19 | 7 | 24 | 10 | 50 | / | / | /
CC(/C=N/n1c(-c2cccnc2)n[nH]c1=S)=C\c1ccccc1 | 31 | 38 | 6 | 6 | -20 | / | / | /
CC(=O)Cc1nsc(NC(=O)c2ccc(-c3ccc(Cl)cc3Cl)o2)n1 | 46* | 17 | 7 | -44 | 57* | 35* | / | 53*
Cc1cc(C)n(S(=O)(=O)c2ccc(F)cc2)n1 | 3 | -2 | -7 | 2 | 4 | / | / | /
COc1ccccc1CNC(=O)Cc1ccccc1 | -3 | -3 | 1 | 11 | 7 | / | / | /
N/C(=N\OC(=O)CCc1ccccc1)c1ccc(Br)cc1 | 47* | 0 | 61* | 17 | 65* | 56* | 55* | 46*
CC12CCC(=O)N1C(C(=O)Nc1cc(Cl)ccc1N1CCOCC1)CS2 (stereo unspecified) | 16 | -7 | 10 | 3 | 25 | / | / | /
Cc1cc(=O)[nH]c(SCC(=O)C23CC4CC(CC(C4)C2)C3)c1C#N | 66* | 0 | 73* | 23 | 74* | 60* | 59* | 49*
CCCOc1ccc(N)cc1N | 50* | 10 | 22 | -20 | 56* | 19 | / | 36
CCN1C(=O)N(CC)C2C1N(CO)C(=O)N2CO (stereo unspecified) | 13 | 6 | 1 | -38 | 0 | / | / | /
CC1CCCC(NC(=O)Cn2cc(Br)ccc2=O)C1C (stereo unspecified) | -3 | / | 6 | 3 | 4 | / | / | /
C=CCNC(=O)/C(C#N)=C/c1ccccc1Cl | 51* | 4 | 66* | -25 | 85* | 63* | 74* | 80*
O=C(Cc1ccc([N+](=O)[O-])cc1)OCc1c(F)cccc1Cl | -8 | 18 | -23 | -1 | 25 | / | / | /
